# The list is not random: actives were taken first. Their share in the collection is about 10%.
# LMNA splice mod: LMNA splicing modulation | HeLa LMNA splicing GFP/RFP minigene ratio, 48 h | Potency, µM (highest dose often 46.1 µM), for the others: top-dose ratio change, negative = inhibition, actives largely listed as inhibitors | 200,000 compounds, 0.01% hits; active = well fitted inhibition curve with a large enough effect in the signal ratio, with a control signal flat, not every such curve was filed as active; inconclusive = small, poorly fitted or top-dose-only effect, or effect the other way, or a change in a side signal; the % refers to the signal ratio; also: potency is read from the fitted curve at half-maximal effect
#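 S3 HeLa cells stably expressing lamin A-EGFP splicing minigene plus DsRed2, 600 cells/well, 48 h compound exposure at 37C. Laser-scanning cytometry; analysed as GFP (500-530 nm)/RFP (575-640 nm) total intensity ratio; 0.5% DMSO vehicle.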
# Luc counter: Kinase-Glo luciferase inhibition (counter-screen); Q27757; Kinase-Glo luciferase, ATP luminescence, 8 min; Potency, µM (top dose mostly 38.3 µM), without a hit: top-dose activity change, negative = inhibition, usual class: inhibitors; 200,000 compounds, 0.28% hits; AID 1379; active = well fitted inhibition curve with a large enough effect; inconclusive = small, poorly fitted or top-dose-only effect; also: potency is read from the fitted curve at half-maximal effect; nearly all actives have a fitted effect of over 60% in size
#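 Kinase-Glo luciferase light output from ATP and luciferin was measured with 10 uM ATP, within the enzyme's linear range. Buffer: 50 mM imidazole pH 7.2, 50 mM KCl, 7 mM MgCl2, 0.01% Tween 20, 0.05% BSA; luminescence read after 8 min at ambient temperature.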
# HPGD block: HPGD (human) dehydrogenase inhibition; P15428; purified HPGD, NADH fluorescence kinetic, PGE2 substrate; Potency, µM, without a hit: at the top dose activity change, negative = inhibition, hits mostly inhibitors; 150,000 compounds, 4.3% hits; AID 894; also: potency is read from the fitted curve at half-maximal effect
# Target sequence (P15428 whole entry, looked up): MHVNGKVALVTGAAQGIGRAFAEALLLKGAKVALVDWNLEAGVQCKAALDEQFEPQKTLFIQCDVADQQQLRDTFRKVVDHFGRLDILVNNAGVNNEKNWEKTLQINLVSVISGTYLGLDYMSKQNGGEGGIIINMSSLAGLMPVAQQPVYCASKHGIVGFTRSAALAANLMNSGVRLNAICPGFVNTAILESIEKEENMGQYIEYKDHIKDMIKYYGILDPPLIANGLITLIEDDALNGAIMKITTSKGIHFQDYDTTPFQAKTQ
#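 NADH formation kinetics: reaction with 30 uM PGE2 and 1 mM NAD+ (final), 20 nM enzyme, Tris-HCl pH 8 with Tween 20, after 15 min compound preincubation at room temperature. Fluorescence change, last versus first of five reads.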
# ALDH1A1 block: blocks purified human ALDH1A1 activity; Potency, µM (series often up to 75.3 µM), for the others: top-dose activity, negative = inhibition, hits mostly inhibitors; Purified ALDH1A1, NADH fluorescence, propionaldehyde substrate; 220,000 compounds, 7.3% hits; AID 1030; P00352;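 also: potency is read from the fitted curve at half-maximal effect; plate controls were no enzyme wells and a reference inhibitor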
# Target sequence (P00352 whole entry, looked up): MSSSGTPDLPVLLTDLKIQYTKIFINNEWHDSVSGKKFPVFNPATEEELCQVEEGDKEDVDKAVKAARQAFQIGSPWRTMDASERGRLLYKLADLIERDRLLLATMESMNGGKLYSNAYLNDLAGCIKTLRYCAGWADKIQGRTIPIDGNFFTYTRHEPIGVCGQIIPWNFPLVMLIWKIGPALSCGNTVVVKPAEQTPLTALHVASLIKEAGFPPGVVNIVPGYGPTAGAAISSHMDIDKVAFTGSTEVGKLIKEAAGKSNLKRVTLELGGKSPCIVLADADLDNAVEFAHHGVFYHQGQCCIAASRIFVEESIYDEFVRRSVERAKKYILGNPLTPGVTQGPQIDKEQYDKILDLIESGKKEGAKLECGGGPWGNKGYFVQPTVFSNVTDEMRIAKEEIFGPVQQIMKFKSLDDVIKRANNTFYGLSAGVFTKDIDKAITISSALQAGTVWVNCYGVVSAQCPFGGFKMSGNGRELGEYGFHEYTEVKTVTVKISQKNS
# PNC inhibitor: inhibitors of perinucleolar compartment assembly; PC3M PTB-GFP, PNC prevalence imaging, 16 h; hits give low values; activity change (PNC), negative = inhibition, % at 10 µM; 140,000 compounds, 3.1% hits; AID 2417;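 active = readout at or below -70, meaning at least 70% loss of cells showing the perinucleolar compartment, a nuclear body marking cancer cells; inconclusive = readout between -30 and a set limit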;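 also: plate controls were DMSO wells for no effect and camptothecin positive control wells for full effect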
#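 PC3M cells stably expressing PTB-GFP, 750–1000 cells/well, treated 16 h at 37 °C with compound (23 nl of library stock), in duplicate. After paraformaldehyde fixation and Hoechst stain, imaged at 20x; PNC prevalence scored by image analysis.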
# Numbers without * were called inactive; ? = inconclusive; . = no result shown; [ ] = another dose, or the depositor's remark. Unless noted, calls follow the shape of the dose curve; as a rule, active = well fitted inhibition curve with a large enough effect (not every such curve was filed as active); inconclusive = small, poorly fitted or top-dose-only effect, or another doubt; inactive = no such curve, though single readings can be large or run the other way. Unless noted, % is scaled to controls: 0 for no effect and ±100 for the full control effect.
SMILES,LMNA splice mod,Luc counter,HPGD block,ALDH1A1 block,PNC inhibitor
Cc1nnc(SCC(=O)NCc2ccco2)n1-c1ccccc1,0.7%,-0.8%,-6.9%,2.9%,35.7
COc1ccc(C(CC(=O)O)NC(=O)c2cccs2)cc1 (stereo not drawn),-0.8%,-2.3%,-3.3%,-1.4%,-84.6*
S=c1[nH]nc(-c2ccccc2)c2ccccc12,0.5%[46 µM],-4.2%,.,8.91µM*,.
O=C(Oc1oc(-c2ccco2)nc1C=Nc1ccccc1)c1ccco1,10.9%,-2.5%,2µM*,?,?
Cc1oc(-c2ccc3c(c2)OCCO3)cc1C(=O)NC(CCC(=O)O)C(=O)O (stereo not drawn),7.9%,-1.8%,14.1µM*,7.94µM*,-19.2
CCCCOc1ccc(C(=O)N2CCCC2C(=O)O)cc1 (stereo not drawn),5.4%,-0.4%,-17.9%,-0.9%,-100.0*
O=C(c1cc(C(F)(F)F)cc(C(F)(F)F)c1)N1CCC2(CC1)CN(c1ccccn1)C2,.,-0.1%,?,?,.
C=CCN=c1scc(-c2ccccc2)n1/N=C/c1ccccn1,?,-0.9%,-5.5%,-9.8%,-105.8*
C/C(=N\NC(=O)c1ccccc1)c1cccc(Br)c1,1.5%[46 µM],-0.4%,.,11.9%,.
Cc1ccc(C(=O)/C=C/Nc2ccccc2C(N)=O)o1,?,?,?,?,-9.3
CCOC(=O)c1ccc(NC(=O)c2c(NCc3cccs3)sc3c2CCCCC3)cc1,9.7%[46 µM],.,.,.,.
CCOc1ccc(N2C(=O)CC(NCCc3c[nH]c4ccccc34)C2=O)cc1 (stereo not drawn),.,-0.8%,.,11.2µM*,.
Cc1ccc(CN/C=C/C(=O)c2ccc(Br)cc2)cc1,?,-2.7%,?,15.8µM*,?
COc1ccc(S(=O)(=O)N2CCN(Cc3nc4ccc(C)cc4o3)CC2)cc1,-10.6%[46 µM],.,.,.,.
COC(=O)c1sccc1NC(=O)CSc1ccccc1NC(=O)CNC(C)C,-8.9%[46 µM],-16.8%,.,3.55µM*,.
O=C(CSc1cccs1)NCCc1ccccc1,3.7%,-0.3%,14.1µM*,-6.5%,?
O=C1c2ccccc2C(=O)N1CCCC(=O)N1CCCc2ccccc21,-6.4%,-2.2%,-7.5%,14.1µM*,?
O=C(CSc1ccccn1)Nc1ccc2c(c1)C(=O)c1ccccc1C2=O,-7.1%,1.9%,-9.5%,25.1µM*,16.5
C=C1C(=O)O[C@@H]2C3OC3(C)CC/C=C(\C)CC[C@@H]12 (stereo partly drawn),.,0.2%,-0.7%,-15.3%,.
CN(C)c1ccc(/C=C/C(=O)c2ccccc2)cc1[N+](=O)[O-],?,-14.8%,14.1µM*,?,-28.0
Nc1cnn(Cc2ccc(F)cc2)c1,?,-0.7%,.,-1.3%,.
CCCCC/C=C\CC(O)/C=C/c1cccc(CC(O)CCCCO)n1 (stereo not drawn),-7.5%,-7.3%,-22.7%,6.8%,.
O=C(NC1CCCCC1)C1CCN(c2nccs2)CC1,5.2%,1.0%,-10.1%,-2.9%,7.4
Cc1cc(C)cc(NC(=O)COc2cccc3c(=O)n(C)ccc23)c1,18.7%[46 µM],.,.,.,.
O=C(CN1CCCCC1)Nc1ccccc1-c1ccccc1,7.2%,2.2%,-18.7%,18.9µM*,18.9
SMILES,LMNA splice mod,Luc counter,HPGD block,ALDH1A1 block,PNC inhibitor
O=C(c1cc2cc([N+](=O)[O-])ccc2oc1=O)N1CCOCC1,?,-21.1%,.,12.6µM*,.
Cc1cc(/C=N/NC(N)=S)c(C)n1-c1ccc(Br)cc1,?,-0.6%,.,15.8µM*,.
CS(=O)(=O)Nc1ccc(C(=O)NCc2ccco2)cc1,6.6%,-2.2%,-18.8%,9.1%,-12.6
Cc1cccc2c(=O)cc(CSCC(=O)Nc3ccc(Cl)cc3)[nH]c12,-0.5%[46 µM],.,.,.,.
COc1ccc(C(CNC(=O)c2ccc(C)cc2)N2CCOCC2)cc1 (stereo not drawn),4.8%[46 µM],.,.,.,.
COc1ccc(N2CCN(C(=O)c3ccc(CS(=O)(=O)c4ccc(OC)cc4)o3)CC2)cc1,1.0%,1.7%,-5.2%,0.9%,6.2
O=[N+]([O-])c1cccc2c[nH]nc12,.,-3.2%,31.6µM*,-15.3%,.
COc1ccc2[nH]c(C)c(CCN(Cc3cccs3)C(=S)Nc3ccc(F)cc3)c2c1,?,2.7%,-16.7%,17.8µM*,-27.0
O=C(CCCn1c(=O)[nH]c2ccccc2c1=O)N1CCN(c2ccccc2)CC1,-0.7%[46 µM],.,.,.,.
Cc1csc(NC(=O)c2ccc(N3CCCC3=O)cc2)n1,0.9%[46 µM],12.6µM*,.,?,.
Oc1ccc(Nc2nc(N3CCCC3)c3ccccc3n2)cc1,?,-1.1%,-15.7%,-1.4%,?
COCCn1c(=O)c(-c2cn(C)c3ccccc23)nc2cnc(Oc3cccc(Cl)c3)nc21,12.8%,.,.,-0.1%,.
O=C(COC(=O)c1cc([N+](=O)[O-])ccc1NCCO)c1ccccc1,-6.2%,-3.2%,-19.2%,25.1µM*,-10.2
O=C(N/N=C/C=C\c1ccccc1[N+](=O)[O-])c1ccccn1,-5.7%,-1.8%,-24.8%,-13.3%,33.7
COc1cccc(S(=O)(=O)Nc2cccc(C(=O)N3CCOCC3)c2)c1,-0.4%,-0.8%,-0.8%,14.1µM*,6.5
COc1cccc(-n2nnnc2SCC(=O)Nc2ccc3c(c2)OCCO3)c1,26.7%,0.2%,-9.0%,-4.5%,-19.1
O=C(COCc1cc(-c2cccs2)on1)NCc1ccc(Cl)cc1,9.6%[46 µM],.,.,.,.
CCNc1ncc2nc(-c3ccc(Cl)cc3)c(=O)n(-c3ccc(OC)cc3)c2n1,29.1%,.,.,?,.
Cc1cc(=O)[nH]c2ccc(Cl)cc12,?,0.3%,-18.4%,9.6%,-28.9
Cc1ccc(N(CC(=O)NCc2cccs2)S(=O)(=O)c2cccs2)cc1,13.7%,-0.6%,-11.8%,?,-83.5*
CCc1ccc(Nc2nnc(SCc3cc(=O)n4ccsc4n3)s2)cc1,?,-4.2%,20µM*,?,-25.1
COc1cc([N+](=O)[O-])ccc1NC(=S)NCc1ccccn1,1.9%,-0.1%,-21.0%,17.8µM*,-9.7
CCC(CC)c1nnc(NC(=O)c2ccc(N3CCCCC3)c([N+](=O)[O-])c2)s1,9.3%,0.9%,-25.9%,0.794µM*,?
CCOC(=O)N/N=C1/C[C@@H](O)[C@@H](O)[C@@H]2[C@@H]3C(=O)N(C(C)(C)C)C(=O)[C@H]3CC[C@@H]12,.,.,.,9.9%[13.5 µM],.
CC(C)(C)C1CCC(=NNC(=O)CN(c2ccccc2)S(=O)(=O)c2ccccc2[N+](=O)[O-])CC1 (stereo not drawn),-6.6%,0.6%,-19.8%,10µM*,25.6
CC(C)OCCCn1c(SCC(=O)Nc2ccc(F)cc2)nc2c(sc3ccccc32)c1=O,-8.0%[46 µM],.,.,.,.
COc1cccc(NC(=O)CSc2nc3ccccc3cc2Cc2ccccc2)c1,3.8%,-0.3%,-14.7%,5.6%,34.3
CC(=O)Nc1ccc(-c2cc(NC(C)=O)n(-c3ccccc3)n2)cc1,9.2%,.,.,5.4%,4.2

# Screening data as filed in PubChem.
